Assay results: PubChem BioAssay AID1461 (National Center for Advancing Translational Sciences (NCATS), 2008)
Out of some 220,000 compounds screened, about 2,300 (1%) were called active. Not shown: some 6% with an inconclusive outcome. This is one part of a sample in which actives are shown more often than they occur. A number with no mark means an inactive call. The call rests on the fitted dose curve; in most records, active means well fitted inhibition curve with a large enough effect; inconclusive means small, poorly fitted or top-dose-only effect, or effect the other way; inactive means no such curve, though single readings can be large or run the other way.

Target: Neuropeptide S receptor (Homo sapiens) (UniProt Q6W5P4)
Assay: qHTS Assay for Antagonists of the Neuropeptide S Receptor: cAMP Signal Transduction; further: nearly all actives have a fitted effect of over 50% in size
Conditions: CHO-NPSR cells, cAMP TR-FRET, antagonist mode; series mostly up to 38.3 µM; activity change, negative = inhibition: at the top concentration
On the % scale 0 is the no-effect control and ±100 the full control effect; potency means the concentration at half of the fitted maximal effect.

Sequence of Neuropeptide S receptor (Homo sapiens) (Q6W5P4 whole entry, looked up): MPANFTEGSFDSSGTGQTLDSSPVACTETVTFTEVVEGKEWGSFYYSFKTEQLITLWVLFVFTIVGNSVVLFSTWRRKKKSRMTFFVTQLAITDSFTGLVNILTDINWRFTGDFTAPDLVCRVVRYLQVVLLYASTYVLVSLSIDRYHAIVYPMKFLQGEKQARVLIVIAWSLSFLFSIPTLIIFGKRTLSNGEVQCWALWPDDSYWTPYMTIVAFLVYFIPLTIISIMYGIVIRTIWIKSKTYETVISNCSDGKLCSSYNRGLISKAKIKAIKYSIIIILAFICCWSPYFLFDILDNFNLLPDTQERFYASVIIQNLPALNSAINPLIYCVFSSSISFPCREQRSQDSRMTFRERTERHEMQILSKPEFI

| SMILES | activity change, negative = inhibition | Potency |
| --- | --- | --- |
| N#Cc1c(NCCO)ccc([N+](=O)[O-])c1NCCO | 8.09% |  |
| Cc1cccn2c(=O)c(/C=C3\SC(=S)N(CC(C)C)C3=O)c(NCCCOC(C)C)nc12 | -1.16% [at 46.1 µM] |  |
| Cc1cc(C)cc(NC(=O)NC2CCN(CC(=O)Nc3cccc(Cl)c3C)CC2)c1 | -25.3% |  |
| CC(C)(C)c1ccc(CCC2OCC(CN3CCOCC3)O2)cc1 (stereo unspecified) | -9.52% |  |
| C/C(=N\OCC(=O)O)c1ccc(Cl)cc1 | 9.86% [at 7.67 µM] |  |
| COCCn1c(CN(Cc2ccccc2)Cc2ccccc2)nc2c1c(=O)n(C)c(=O)n2C | -20.7% [at 46.1 µM] |  |
| Cc1cc(-c2n[nH]c(=S)n2/N=C/c2ccco2)n[nH]1 | 2.84% |  |
| CC(=O)Nc1ccc(CC#N)cc1 | -15.3% |  |
| N/C(=N\OC(=O)CCn1cccc(C(F)(F)F)c1=O)c1ccc(OC(F)(F)F)cc1 | -8.1% |  |
| CC(OC(=O)c1ccc(NS(=O)(=O)c2ccc3[nH]c(=O)[nH]c3c2)cc1)C(=O)Nc1cccc(Cl)c1Cl (stereo unspecified) | -9.26% |  |
| CS(=O)(=O)c1sc(C(=O)NC(=S)Nc2ccc(OC(F)(F)F)cc2)c2c1C=CCC2 | 0.129% |  |
| O=[N+]([O-])c1c(NCCO)cc(Sc2nc3ccccc3s2)c2nonc12 |  | 10 µM (active) |
| O=C(Cn1cnc2ccccc2c1=O)Nc1cccc(S(=O)(=O)N2CCCCC2)c1 | -8.02% |  |
| CN(C)C(=S)Nc1ccc(Br)cc1Cl | -9.99% |  |
| CCOC(=O)c1c(C)[nH]c2c1-c1ccccc1C(=O)C2=O | 6.24% |  |
| Cc1ccc(C(=O)NNC2=Nc3cc([N+](=O)[O-])ccc3OC2)cc1 | -1.29% [at 7.67 µM] |  |
| COc1ccc(N2C(=O)c3ccccc3NC2c2ccc(OC)c(CN3CCOCC3)c2)cc1 (stereo unspecified) | -35.7% |  |
| Cc1oc(C(N)=O)cc1COc1ccc(C(N)=O)cc1 | 11.4% |  |

| SMILES | activity change, negative = inhibition | Potency |
| --- | --- | --- |
| Cc1csc(Nc2ccc(Cl)cc2)[n+]1-c1ccc(Cl)cc1 |  | 10 µM (active) |
| Cc1cc(C)c(C2C3=C(Nc4c2c(C)nn4-c2ccccn2)c2ccccc2C3=O)c(C)c1 (stereo unspecified) |  | 10 µM (active) |
| COc1ccc(NC(=O)CCN2C(=O)/C(=C/c3ccc4c(c3)OCO4)SC2=S)cc1 | 3.47% |  |
| Nc1nc(SC23CC4CC(CC(C4)C2)C3)ns1 | 7.63% |  |
| CCOC(=O)CC1C(=O)NCCN1C(=O)COc1ccc(Br)cc1C (stereo unspecified) | 2.52% [at 46.1 µM] |  |
| CCC(=O)NCCc1nc2ccccc2n1CC | -9.81% [at 46.1 µM] |  |
| N#CC1=C(N)Oc2c(sc3ccccc23)C1c1ccco1 (stereo unspecified) | -7.26% [at 7.67 µM] |  |
| CCOc1ccc(-c2n[nH]c(C)c2-c2ccccn2)c(O)c1 | -0.578% |  |
| COc1ccc(C(CC(=O)N2CCN(c3ccccc3)CC2)c2c(O)cc(OC)cc2OC)cc1 (stereo unspecified) | -25.2% |  |
| CN(c1ccccc1)S(=O)(=O)c1ccc(Cl)c(C(=O)OCC(=O)NCc2ccco2)c1 | -0.308% |  |
| Cc1nn(-c2ccccn2)c2c1C(c1ccncc1)C1=C(CC(C)(C)CC1=O)N2 (stereo unspecified) | -14.2% [at 46.1 µM] |  |
| Nc1ccccc1Sc1cc(Cl)nnc1Cl | -25.8% |  |
| CC1(C)Cc2nc3sc4c(SCC(=O)NC(c5ccccc5)c5ccccc5)ncnc4c3cc2CO1 |  | 1.26 µM (active) |
| Cc1nc2nc(SCC(=O)c3ccccc3)[nH]c2cc1Br | -26.3% |  |
| COc1ccc(NC(=O)C2=NNC(=O)CC2)cc1S(=O)(=O)N1CCCCC1 | 0.183% |  |
| Cc1cc(N2C(=O)C(=O)/C(=C(/O)c3ccc(Cl)cc3)C2c2cccc(Br)c2)no1 (stereo unspecified) |  | 12.6 µM (active) |
| O=S(=O)(NCc1ccco1)c1cnc(Cl)c(Cl)c1 | 25.6% [at 7.67 µM] |  |
| CC(C)Cn1c(CN(Cc2ccccc2)Cc2ccccc2)nc2c1c(=O)n(C)c(=O)n2C |  | 12.6 µM (active) |
